Sampled rows, rich in hits. Any-hit rate of the full collection: about 11%.
CBFb RUNX1 block: qHTS Assay for Compounds Blocking the Interaction Between CBF-beta and RUNX1 for the Treatment of Acute Myeloid Leukemia; 230,000 tested, under 10 active; AID 1477, 2009; Potency, µM (series often up to 59.8 µM), without a hit: at the highest dose activity, negative = inhibition, usual class: inhibitors; Runt-related transcription factor 1 (Homo sapiens) + Core-binding factor subunit beta …; AlphaScreen CBFb-His/RUNX1-biotin binding, biochemical; further: % of control where 0% means no effect
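CBFb-His/RUNX1-biotin, 30 nM each, preincubated 20 min RT; compound 15 min RT; Ni + streptavidin beads 50 ng each, 90 min RT; AlphaScreen read.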
HTT cytoprotect: qHTS Multiplex Assay to Identify Dual Action Probes in a Cell Model of Huntington: Cytoprotection (ATP); 0.14% of 230,000 active; Potency, µM (doses to about 56.4 µM), inactives show cytoprotection (ATP increase), hits mostly activators; PC12 HTT-Q103 induced, cytoprotection, ATP luminescence, 40 h; further: potency means the concentration at half of the fitted maximal effect; % of control where 0% means no effect; nearly all actives have a fitted effect of over 45% in size
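PC12 cells with ecdysone-inducible HTT exon 1 Q103-GFP, induced with 100 nM tebufenozide and co-treated with library compounds in a dose series (1536-well, 1500 cells/well). Cytoprotection read as ATP content by ATPlite luminescence.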
PNC inhibitor: High Content Assay for Compounds that inhibit the Assembly of the Perinucleolar Compartment. activity change (PNC), negative = inhibition, % at 10 µM. PC3M PTB-GFP, PNC prevalence imaging, 16 h; stronger effect = lower value. 3.1% of 140,000 active;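 active means readout at or below -70, meaning at least 70% loss of cells showing the perinucleolar compartment, a nuclear body marking cancer cells; inconclusive means readout between -30 and a set limit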;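 further: plate controls were DMSO wells for no effect and camptothecin positive control wells for full effect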
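PC3M cells stably expressing PTB-GFP, 750–1000 cells/well, treated 16 h at 37 °C with compound (23 nl of library stock), in duplicate. After paraformaldehyde fixation and Hoechst stain, imaged at 20x; PNC prevalence scored by image analysis.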
HPGD block: qHTS Assay for Inhibitors of HPGD (15-Hydroxyprostaglandin Dehydrogenase). 15-hydroxyprostaglandin dehydrogenase [NAD(+)] (Homo sapiens), P15428. purified HPGD, NADH fluorescence kinetic, PGE2 substrate. Potency, µM, without a hit: at the highest dose activity change, negative = inhibition, hits mostly inhibitors. 4.3% of 150,000 active. AID 894, 2007; active means well fitted inhibition curve with a large enough effect, not every such curve was filed as active; inconclusive means small, poorly fitted or top-dose-only effect, or another doubt; inactive means no such curve, though single readings can be large or run the other way; further: potency means the concentration at half of the fitted maximal effect; on the % scale 0 is the no-effect control and ±100 the full control effect
Target sequence (P15428 whole entry, looked up): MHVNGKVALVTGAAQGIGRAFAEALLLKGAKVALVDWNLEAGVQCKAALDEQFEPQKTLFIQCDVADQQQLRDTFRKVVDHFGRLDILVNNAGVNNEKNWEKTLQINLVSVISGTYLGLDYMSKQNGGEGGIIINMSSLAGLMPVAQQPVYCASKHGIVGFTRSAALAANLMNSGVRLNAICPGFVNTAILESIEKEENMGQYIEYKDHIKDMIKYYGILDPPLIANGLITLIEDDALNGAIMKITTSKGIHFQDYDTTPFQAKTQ
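NADH formation kinetics: reaction with 30 uM PGE2 and 1 mM NAD+ (final), 20 nM enzyme, Tris-HCl pH 8 with Tween 20, after 15 min compound preincubation at room temperature. Fluorescence change, last versus first of five reads.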
HttQ103 aggreg: qHTS Multiplex Assay to Identify Dual Action Probes in a Cell Model of Huntington: Aggregate Formation (GFP); PC12 HttQ103-GFP aggregates, Acumen cytometry, 40 h; Potency, µM (series often up to 46.1 µM), inactives show at the highest dose activity change, negative = inhibition, actives largely listed as inhibitors; 1.1% of 220,000 active; AID 1688, 2009; further: potency means the concentration at half of the fitted maximal effect; on the % scale 0 is the no-effect control and ±100 the full control effect; nearly all actives have a fitted effect of over 60% in size
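Ecdysone-promoter PC12 model expressing HTT exon 1 Q103 fused to GFP, induced by tebufenozide at 100 nM final. Compounds titrated; aggregates sized 1–25 µm scored on a 488 nm laser cytometer.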
ALDH1A1 inh: qHTS Assay for Inhibitors of Aldehyde Dehydrogenase 1 (ALDH1A1) | 7.3% of 220,000 active | Purified ALDH1A1, NADH fluorescence, propionaldehyde substrate | Potency, µM (top dose mostly 75.3 µM), for the others: at the top dose activity, negative = inhibition, hits mostly inhibitors; active means well fitted inhibition curve with a large enough effect, not every such curve was filed as active; inconclusive means small, poorly fitted or top-dose-only effect, or another doubt; inactive means no such curve, though single readings can be large or run the other way;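 further: potency means the concentration at half of the fitted maximal effect; plate controls were no enzyme wells and a reference inhibitor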
Target sequence (P00352 whole entry, looked up): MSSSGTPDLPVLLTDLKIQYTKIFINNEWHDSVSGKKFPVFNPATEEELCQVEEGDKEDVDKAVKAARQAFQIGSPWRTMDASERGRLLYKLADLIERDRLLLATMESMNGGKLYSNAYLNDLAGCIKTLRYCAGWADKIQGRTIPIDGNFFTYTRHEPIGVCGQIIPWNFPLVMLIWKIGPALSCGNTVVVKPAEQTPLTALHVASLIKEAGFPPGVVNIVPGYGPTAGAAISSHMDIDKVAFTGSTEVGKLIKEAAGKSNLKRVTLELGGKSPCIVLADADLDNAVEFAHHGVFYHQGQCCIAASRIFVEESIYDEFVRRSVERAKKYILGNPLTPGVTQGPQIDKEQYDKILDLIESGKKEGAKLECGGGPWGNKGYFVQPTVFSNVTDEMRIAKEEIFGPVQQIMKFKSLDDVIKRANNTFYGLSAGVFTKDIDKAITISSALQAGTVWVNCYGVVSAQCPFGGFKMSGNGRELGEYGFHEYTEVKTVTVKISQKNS
Numbers without * were called inactive; ? = inconclusive; / = not tested or not shown; [ ] = dose if it differs, or a comment. Unless noted, the call rests on the fitted dose curve; in most records, active means well fitted curve in the direction sought with a large enough effect; inconclusive means small, poorly fitted or top-dose-only effect, or another doubt; inactive means no such curve, though single readings can be large; an effect the other way counts as inactive or inconclusive.

SMILES	CBFb RUNX1 block	HTT cytoprotect	PNC inhibitor	HPGD block	HttQ103 aggreg	ALDH1A1 inh
O=C(NCc1cccnc1)c1nn2cccnc2c1Cl	-3.1%	9.0%[10 µM]	/	/	0.6%[9.22 µM]	3.6%
Cc1cc(C)cc(NS(=O)(=O)c2cc(C(=O)NCc3ccccn3)ccc2Cl)c1	-3.8%	-15.4%[1.9 µM]	-4.6	-1.1%	10.0%	9.2%
O=C(CSCC(=O)Nc1nc(-c2ccc3c(c2)OCO3)cs1)Nc1nccs1	-2.4%	-19.2%[10 µM]	/	/	-1.9%[9.22 µM]	22.4µM*
CC(C)COC(=O)C(C#N)c1nc2ccccc2nc1N1CCN(Cc2ccccc2)CC1 (centres undefined)	-6.3%	9.9%[10 µM]	27.4	-15.0%	5.8%	12.6µM*
CCOC(=O)Cc1csc(NC(=O)CCS(=O)(=O)Cc2ccccc2)n1	7.1%	8.5%	29.4	-3.9%	5.6%	20µM*
O=C(O)CSc1c2c(nc3cc(C(=O)N4CCOCC4)ccc13)CCCC2	-5.1%	-11.8%[0.074 µM]	28.7	3.98µM*	10.4%	-1.6%
CCOC(=O)c1ccc(NC(=S)N2CCN(Cc3ccccc3)CC2)cc1	-13.1%	9.8%[1.9 µM]	?	3.5%	1.4%	2.3%
Cc1cc(=O)oc2ccc(OC(C)C(=O)O)cc12 (centres undefined)	8.2%	/	-9.0	?	12.3%	?
COc1ccc(C=C2C(=O)c3ccccc3C2=O)cc1O	-20.9%	-19.8%	/	/	0.4%	0.891µM*
Cn1c2ccccc2c2c(C(=O)N3CCN(c4ccccc4)CC3)cn(C3CCCC3)c(=O)c21	-10.2%	-0.9%	-113.4*	?	-3.8%[1.84 µM]	?
COc1cc(NC(=O)c2ccc3c(SCC(=O)O)c4c(nc3c2)CCCC4)cc(OC)c1OC	-29.2%	3.1%	/	/	-6.8%	10µM*
COc1ccc(CNc2ccc(-c3ccccc3OC)nn2)cc1	7.0%	-10.6%[10 µM]	?	15.8µM*	-3.8%	-8.9%
COCCn1c(SCC(=O)Nc2ncc(C)s2)nc2sc3c(c2c1=O)CCC3	-7.2%	-1.2%	?	-10.2%	-22.8%	-12.3%
COc1ccc(NC(=S)NNC(=O)COc2ccc(Cl)cc2Cl)cc1	-4.3%	-1.9%[1.9 µM]	-7.1	4.47µM*	6.5%	6.9%
COc1ccc(C(=O)C(CN2CCOCC2)c2ccccc2)cc1F (centres undefined)	0.0%	3.16µM*	-22.7	2.5%	/	-8.5%
CCN(CC)c1ccc(NC(=O)CCS(=O)(=O)c2cccc3nsnc23)c(C)c1	16.5%	-29.3%	/	/	12.6%	28.2µM*
CCCCN(CCCC)C(=S)N/N=C/c1c(C)[nH]n(-c2ccccc2)c1=O	-9.8%	-111.7%	43.9	-29.4%	11.2µM*	5.01µM*
COc1ccc(C(=O)NCc2oc(-c3ccccc3)cc2C(=O)O)cc1	-3.4%	-1.0%[0.074 µM]	24.9	-9.4%	3.16µM*	?
CCOc1ccc(-c2nc(-c3cccnc3)no2)cc1	3.6%	-34.2%[10 µM]	-100.0*	-25.9%	-8.8%	2.4%
Fc1cnc(N2CCc3ccccc32)nc1N1CCc2ccccc21	-3.9%	11.5%[10 µM]	33.2	?	22.7%	2.24µM*
Nc1nc(N)c2nc(CNc3ccc(C(=O)N[C@H](CCC(=O)O)C(=O)O)cc3)cnc2n1	/	-21.2%[1.9 µM]	/	/	/	/
COc1ccc([N+](=O)[O-])cc1NS(=O)(=O)c1cccc(C(=O)O)c1	5.8%	-0.3%[10 µM]	/	/	-8.3%[9.22 µM]	/
COc1cccc(/C=c2\sc3nc(-c4cccs4)nn3c2=O)c1OC	-2.0%	-44.4%	?	14.1µM*	13.9%	3.6%
Cc1ccc(CN2C(=O)C3CCCN3c3ccc(S(=O)(=O)N4CCOCC4)cc32)cc1 (centres undefined)	-3.8%	-18.7%	5.3	-12.4%	-4.6%	14.1µM*
O=C(C(c1ccccc1)c1ccccc1)N1CCN(Cc2ccc(Br)cc2)CC1	5.6%	-0.6%	-11.6	-20.7%	-23.7%	-7.9%
SMILES	CBFb RUNX1 block	HTT cytoprotect	PNC inhibitor	HPGD block	HttQ103 aggreg	ALDH1A1 inh
Cn1c(=O)c2c(ncn2CC(O)CNc2ccc(F)cc2)n(C)c1=O (centres undefined)	7.4%	13.4%[10 µM]	/	/	5.1%[9.22 µM]	2.5%
O=C(c1ccco1)N1CCC2(CCN(Cc3nccs3)CC2)CC1	/	10.8%	/	-3.4%	/	-7.0%
Fc1cccc(NC(=S)NCc2ccccn2)c1	-15.8%	-7.5%[10 µM]	-91.0*	?	-9.5%	?
Cc1ccc(C)n1-c1c(C(=O)NN)cnn1-c1ccccc1	5.7%	19.4%[10 µM]	/	/	-25.6%	3.16µM*
CCC(=O)NC(=S)Nc1ccc(NC(=O)COc2ccc(Cl)cc2Cl)cc1	-0.9%	7.9%	58.4	-13.3%	8.9%	4.4%
Cc1cc(C)c2c(n1)sc1c(-c3ccccc3)c(C#N)c(N)nc12	14.6%	0.9%[10 µM]	?	?	-13.2%	-7.1%
C=C(C)C(O)/C=C/CCCCCCC (centres undefined)	18.7%[13.1 µM]	-52.2%[10 µM]	/	/	/	12.0%[13.5 µM]
C[C@@H]1O[C@@H](n2cc(F)c(=O)[nH]c2=O)[C@H](O)[C@@H]1O	/	-37.1%[1.9 µM]	/	/	/	/
CCOC(=O)c1ccc(NC(=O)Cn2ncc(Cl)c(Cl)c2=O)cc1	-20.7%	/	15.1	-9.8%	?	28.2µM*
COc1ccc(C(=O)N2CCN(Cc3cn[nH]c3-c3ccc(OC)cc3F)CC2)cc1	6.5%	19.8%[10 µM]	/	/	5.5%[9.22 µM]	1µM*
O=C(NNc1cccc(Cl)n1)Nc1ccc(Cl)cc1	3.0%	-6.5%	-10.9	-15.4%	-2.7%	?
NNc1nc2ccc(F)cc2s1	?	2.7%[10 µM]	24.1	-12.8%	5.4%	?
COc1cc(C=C2C(=O)c3ccccc3C2=O)cc(OC)c1	-5.3%	7.5%[10 µM]	/	/	-15.9%[9.22 µM]	/
Cc1cc(C)n(-c2nc(N(c3ccccc3)c3ccccc3)nc(-n3nc(C)cc3C)n2)n1	-4.6%	-15.2%[10 µM]	-100.0*	-29.9%	-26.5%	6.8%
O=C(O)c1cccc(NC(=S)N/N=C/c2cccc(O)c2)c1	?	-9.4%[10 µM]	/	/	11.1%	-7.8%
